High-throughput results deposited in PubChem BioAssay by several laboratories.
Hits are enriched below; roughly 2.3% of the tested compounds scored in any of these assays.
Mcl1 Noxa PPI: disrupts binding of human Mcl-1 to Noxa peptide. Q07820. TR-FRET Mcl-1/Noxa peptide binding, 2 h. inhibition, % at 21.7 µM. 220,000 compounds, 1.5% hits;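 active = compounds that cut the protein-peptide binding signal by more than 50% relative to plate controls in a single-dose test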;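 also: His-tagged Mcl-1 with rhodamine Noxa BH3 peptide and terbium anti-His antibody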
Mcl-1 Bim block: human Bim-Mcl-1 interaction inhibition; Bead-based flow cytometry, Bim peptide-Mcl-1 binding; inhibition, % at 10 µM; 190,000 compounds, 0.1% hits; in the data active = inhibition above about 40%
GLD-1 TGE inh: GLD-1-TGE RNA interaction inhibition (C. elegans); 320,000 compounds, 0.44% hits; inhibition, % at 5.96 µM; purified GLD-1 + fluorescein TGE RNA, fluorescence polarization;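 active = percent inhibition above a per-plate cutoff, the plate mean of test compounds plus 3 SD, cut at about 30% in these data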
MCL1-BIM inh: disrupts human MCL1 binding to BIM-BH3 peptide. Q07820. GST-MCL1 / FITC-Bim-BH3 fluorescence polarization. inhibition, % at 10.9 µM. 320,000 compounds, 0.68% hits;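 active = inhibition above the mean inhibition of all tested compounds plus 3 SD, set per campaign, cut at about 40% in these data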;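 also: higher means more loss of mP so more displacement of Bim peptide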
Mcl1 Bid PPI: Mcl-1/Bid interaction inhibition. Q07820. TR-FRET Mcl-1/Bid-Dy647 peptide binding, 1536-well. inhibition, % at 21.7 µM. 220,000 compounds, 0.97% hits. AID 1021;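 active = compounds that cut the binding signal by more than half at the single screening dose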;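 also: His-tagged Mcl-1 with europium anti-His antibody binding Bid BH3 peptide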
Bcl-xL primary: blocks human Bcl-xL binding to Bim BH3 peptide | GST-Bcl-xL / FITC-Bim BH3 peptide fluorescence polarization | inhibition, % at 10.9 µM | 320,000 compounds, 0.7% hits | AID 2129;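 active = inhibition above the mean of all tested compounds plus 3 SD, cutoff set per campaign, cut at about 30% in these data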;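 also: inhibitors lower millipolarization by displacing the labeled peptide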
Target sequence (Q07817 whole entry, looked up): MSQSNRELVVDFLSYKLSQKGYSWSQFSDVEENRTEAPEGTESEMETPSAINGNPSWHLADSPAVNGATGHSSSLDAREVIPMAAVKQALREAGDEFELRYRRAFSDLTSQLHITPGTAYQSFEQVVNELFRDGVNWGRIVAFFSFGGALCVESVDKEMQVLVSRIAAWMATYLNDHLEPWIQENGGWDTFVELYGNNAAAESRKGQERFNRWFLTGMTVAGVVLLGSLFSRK
A number is an active result; i = inactive; nt = not tested or not shown.

SMILES	Mcl1 Noxa PPI	Mcl-1 Bim block	GLD-1 TGE inh	MCL1-BIM inh	Mcl1 Bid PPI	Bcl-xL primary
O=C(CN1C(=O)NC2(CCCC2)C1=O)OCc1cc(=O)n2cc(Br)ccc2n1	i	nt	i	i	i	i
COc1ccc2ccc(OCC(=O)Nc3cc(C)on3)cc2c1	nt	nt	i	i	nt	i
CCOC(=O)C1CCN(C(=O)COC(=O)Cc2ccc(Cl)cc2)CC1	nt	nt	i	i	nt	i
COc1ccc(-c2cc(=O)oc3cc(OCC(=O)Nc4ccc(CCO)cc4)ccc23)cc1	nt	nt	i	i	nt	i
CCCCn1c(=O)[nH]c(=O)c2c1nc(-c1ccc(-c3ccccc3Br)o1)n2CC	55	i	i	i	i	i
CCOC(=O)c1sc(-c2ccc(C(F)(F)F)cc2)nc1O	i	nt	i	i	i	36
O=C(CSc1ncnc2scc(-c3ccccc3)c12)N1CCN(Cc2ccc3c(c2)OCO3)CC1	61	i	i	i	i	i
O=C(O)c1ccccc1NCc1ccco1	i	nt	i	i	i	i
COCCCn1c(=NC(=O)c2ccncc2)c(C#N)cc2c(=O)n3cccc(C)c3nc21	i	i	i	i	i	41.2
CC(C)(C)CC(C)(C)NC(=S)NC1CCN(Cc2ccccc2)CC1	i	i	i	i	92	i
CC1(c2ccccc2)CC(C)(C)N2C(=O)/C(=C3\SC(=S)NC3=O)c3cccc1c32 (stereo not given)	111	i	i	i	93	i
Cc1cc2c(c(=O)n1Cc1ccco1)C(c1cccnc1)C(C#N)=C(N)O2 (stereo not given)	i	i	i	45	i	47
COc1cc(OC)c(C(=O)OCC(=O)Nc2ccccc2Cl)cc1OC	nt	nt	i	i	nt	i
CCCCn1c(=O)[nH]c(=O)c2c1nc(-c1ccc3ccccc3c1)n2CC	i	i	i	i	i	i
CCOc1ccc(C(=O)Nc2ccc(-c3nc4ccccc4[nH]3)cc2)cc1[N+](=O)[O-]	58.1	i	i	i	55.2	i
COc1cccc(-c2cc(=O)c3cc(NC(=O)c4ccc(N(C)C)cc4)ccc3[nH]2)c1	58	i	i	i	i	i
Fc1ccc(CSc2nnc(-c3cccnc3)o2)cc1	i	i	i	i	i	i
O=C(CNCc1ccncc1)Nc1cc(S(=O)(=O)N2CCCCC2)ccc1Cl	i	i	i	i	55	i
COc1ccc(N(CC(O)Cn2cnc3ccccc32)S(=O)(=O)c2ccc(C)cc2)cc1 (stereo not given)	i	i	i	i	i	i
CC1(C)C(=O)Nc2ccccc2N1C(=O)COC(=O)CNS(=O)(=O)c1ccc(F)c(F)c1F	nt	nt	i	i	nt	i
N=c1sccn1CC(=O)NCCc1ccc(Cl)cc1Cl	51	i	i	i	i	i
O=C(CNc1ccc2ccccc2c1)N/N=C/C=C/c1cccc([N+](=O)[O-])c1	77	i	i	i	i	i
O=C1/C(=C/c2ccc(O)c([N+](=O)[O-])c2)SC(=S)N1Cc1ccccc1	56	i	i	i	i	i
CCOc1ccc(C=NNC(=O)c2ccc(-n3cnnn3)cc2)cc1	nt	nt	i	nt	nt	nt
CCCCNC(=O)CN1CCC2(O)CCCCC2C1c1ccccc1OC (stereo not given)	i	i	79	i	i	i
SMILES	Mcl1 Noxa PPI	Mcl-1 Bim block	GLD-1 TGE inh	MCL1-BIM inh	Mcl1 Bid PPI	Bcl-xL primary
COC(=O)Nc1ccc(S(=O)(=O)NCc2ccccn2)cc1	82.2	i	i	i	i	i
COc1ccc(NC(=O)c2cc(S(=O)(=O)N3CCCCC3)c[nH]2)cc1	nt	nt	i	i	nt	i
CCc1nnc(NS(=O)(=O)c2ccc(NC(=S)NC(=O)/C=C/c3ccc(F)cc3)cc2)s1	61.2	i	i	i	i	i
CCOc1ccc(C(C)=O)cc1N1C(=O)C2C3C=CC(C3)C2C1=O (stereo not given)	i	i	i	i	i	i
CC1CCCCN1CC(=O)Nc1ccc(N2CCCCCC2)cc1 (stereo not given)	58	i	i	i	i	i
CCOCCCNCC(=O)Nc1ccc(S(=O)(=O)NC(C)CC)cc1 (stereo not given)	i	i	i	i	i	i
O=C(NCCN1C(=O)S/C(=C\c2ccc(Cl)c(Cl)c2)C1=O)c1ccc2c(c1)C(=O)N(Cc1ccncc1)C2=O	71	i	i	i	51	i
CC(NC(=O)c1ccc(F)cc1)c1ccc(F)cc1 (stereo not given)	i	i	i	i	i	i
CS(=O)(=O)Oc1ccc2c(c1)O/C(=C\c1cccnc1)C2=O	i	nt	i	i	i	i
CCN(c1ccccc1)S(=O)(=O)c1cc(NC(=O)CN2CCN(C)CC2)ccc1Cl	nt	nt	i	nt	nt	nt
